Sampled rows, rich in hits. Any-hit rate of the full collection: about 19%.
IL-1B inflam inh = inhibitors of inflammasome signaling (IL-1 beta secretion); THP-1 LPS/ATP IL-1B secretion, AlphaLISA, 16 h; hits give low values; activity change, % at 57.5 µM; 4.7% of 360,000 active; in the data active = activity change below about -50%; inconclusive = mostly about -30% to -49%
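Secreted IL-1B measured by AlphaLISA bead assay after 16 h compound exposure of THP-1 cells; compounds (final up to 57.5 uM) added 1 h before LPS (250 ng/mL) and ATP (1.25 mM) stimulation; lower signal means less secretion.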
HT1080 IDH1KD tx = toxicity to HT-1080 IDH1 knockdown cells (counter line); Potency, µM (titrated, usually from 46.1 µM), hits mostly cytotoxic; HT-1080 IDH1 knockdown viability, ATP luminescence, 48 h; 2% of 360,000 active
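Cytotoxicity counter-line: IDH1KD HT-1080, 48 h, CellTiter-Glo. Curves classed by r2, magnitude and activity.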
TDP1 cell CPT = DT40-hTDP1 cell growth loss with CPT; Potency, µM (top dose mostly 46.2 µM), hits mostly inhibitors; chicken DT40 Tdp1-/-;hTDP1 cells + 20 nM CPT, ATP luminescence, 48 h; 12% of 420,000 active; also: nearly all actives have a fitted effect of over 55% in size
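Chicken DT40 Tdp1-/- cells complemented with human TDP1, 400 cells/well, exposed to compounds plus 20 nM camptothecin for at least 48 h at 37 C; viability read as ATP content by CellTiter-Glo luminescence.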
HT1080-NT tox = kills 2HG-producing HT-1080-NT fibrosarcoma cells; HT-1080-NT fibrosarcoma viability, CellTiter-Glo ATP luminescence, 48 h; Potency, µM (doses to about 46.1 µM), usual class: cytotoxic; 1.6% of 360,000 active;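 also: NT is the 2HG producing partner of a matched IDH1 knockdown line; nearly all actives have a fitted effect of over 55% in size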
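HT-1080-NT fibrosarcoma cells (2HG-overproducing), 750 cells/well in RPMI with 5% FBS, dosed after 2 h and incubated 48 h at 37C. CellTiter-Glo luminescence normalized to DMSO and no-cell wells; concentration-response curves fitted and classed.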
TDP1 cell noCPT = qHTS for Inhibitors of human tyrosyl-DNA phosphodiesterase 1 (TDP1): qHTS in cells in absence of CPT | DT40 Tdp1-/- hTDP1 cells, no CPT, ATP luminescence, 48 h | Potency, µM (doses to about 46.2 µM), usual class: inhibitors | 15% of 420,000 active | AID 686978, 2013; also: nearly all actives have a fitted effect of over 55% in size
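Readout: luminescence from CellTiter-Glo after 30 min in the dark at RT. Cells: DT40 Tdp1-/- with stable hTDP1, 400/well. Exposure: compounds alone, ≥48 hr, 37 °C.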
Hits are given with their value; . = inactive; ? = inconclusive; / = not tested or not shown; [ ] = remark or other dose. Unless noted, calls follow the shape of the dose curve; as a rule, active = well fitted curve in the direction sought with a large enough effect; inconclusive = small, poorly fitted or top-dose-only effect, or another doubt; inactive = no such curve, though single readings can be large; an effect the other way counts as inactive or inconclusive.

SMILES	IL-1B inflam inh	HT1080 IDH1KD tx	TDP1 cell CPT	HT1080-NT tox	TDP1 cell noCPT
COc1ccc(Cc2nccc3cc(OC)c(OC)cc23)cc1OC	.	?	8.2µM	?	5.8µM
COc1ccc(OCC(=O)N2CCN(CCc3ccccn3)CC2)cc1	/	/	.	/	.
CCN(CC)c1ccc(CNCCc2ccccc2F)cc1	-91.7	18.4µM	?	16.4µM	16.4µM
COc1ccc(-c2ccc3c(c2)CN(C(=O)C(C)(C)C)Cc2cnnn2-3)cc1	.	.	?	.	?
Fc1ccccc1CCNCc1cccc2ccccc12	.	?	?	?	?
COc1ccc(-c2nc3ccccc3c(=O)n2-c2ccc(OC)cc2)cc1	.	.	?	.	?
O=C1CCCC2=C1C(c1cccnc1)Nc1ccccc1N2 (stereo not drawn)	.	.	.	.	.
COc1cc2c3cc1Oc1c(OC)c(OC)cc4c1C(Cc1cccc(c1)Oc1ccc(c(O)c1)CC3N(C)CC2)N(C)CC4 (stereo not drawn)	/	/	.	/	.
CC1CCC(NC(=O)c2cc3c(=O)n(C)c4ccccc4c3n2C)CC1 (stereo not drawn)	.	.	9.2µM	.	?
Nc1ccc(CC(N)c2csc(Nc3ncccn3)n2)cc1 (stereo not drawn)	.	.	18.4µM	.	10.3µM
Cc1ccc2nc(NC(=O)c3cccn(Cc4ccc(Cl)cc4)c3=O)sc2c1	/	/	.	/	.
C[C@]12CC[C@H](OC(=O)CCC(=O)O)CC1=CCC1C2CC[C@@]2(C)C1CC[C@@H]2OC(=O)CCC(=O)O (stereo partly drawn)	.	.	.	.	.
ClCCN(CCCl)c1ccc(C=Nc2ccc(/C=C/c3ccncc3)cc2)cc1	/	/	12.6µM	/	12.6µM
CN[C@@H](C)Cc1ccccc1	/	/	.	/	.
NCC(CC(=O)O)c1ccc(Cl)s1 (stereo not drawn)	/	/	.	/	.
CN(C(=O)Cc1ccc(Cl)c(Cl)c1)C(CN1CCCC1)c1cccc(N=C=S)c1 (stereo not drawn)	/	/	5.17µM	/	3.26µM
C/C(=N\Nc1ccccc1)c1c(O)[nH]c(=O)[nH]c1=O	.	4.1µM	.	?	.
C[C@H]1CCC[C@H](O)CCCCCc2cc(O)cc(O)c2C(=O)O1	.	?	14.6µM	.	18.4µM
CCCCC/C=C\C/C=C\C/C=C\C/C=C\CCCC(=O)NCC(=O)O	/	/	.[4.12 µM]	/	.[4.12 µM]
CN1CCN(c2ccc(N)cc2Cl)CC1	?	.	?	.	?
COc1ccc(-c2n(-c3ccccn3)c3ccccc3[n+]2-c2ccccn2)cc1	.	.	13µM	.	13µM
O=C1NCN(c2ccccc2)C12CCN(C(c1cccc3ccccc13)c1nnnn1C1CCCC1)CC2 (stereo not drawn)	-62.0	?	?	?	16.4µM
O=C1NCN(c2ccccc2)C12CCN(C(c1cccc3ccccc13)c1nnnn1C1CCCCC1)CC2 (stereo not drawn)	.	.	23.1µM	?	?
CCCCn1nnnc1C(c1cccc(OC)c1OC)N1CCC2(CC1)C(=O)NCN2c1ccccc1 (stereo not drawn)	.	.	?	?	?
CCC(=Nc1ccc2c(c1)CCC2)c1c(O)n(C)c(=O)n(C)c1=O	.	.	11.6µM	.	20.6µM
SMILES	IL-1B inflam inh	HT1080 IDH1KD tx	TDP1 cell CPT	HT1080-NT tox	TDP1 cell noCPT
COCOC1CCC2C3CCC4=CC(=O)CCC4=C3C=CC12C (stereo not drawn)	.	.	?	.	?
Nc1ccc(Br)cc1C(=O)c1ccccc1	.	.	.	.	.
Cc1nc2cc(OC(=O)N(C)Cc3cccc(-c4ccncc4)c3)ccc2s1	?	?	?	?	18.4µM
COC(=O)C1=C(c2ccc(C(C)=O)cc2)C[C@@H]2CC[C@H]1N2C(=O)NC1CCCCC1	.	.	?	.	?
COc1cc(/C=C/c2ccc3cccc(OC)c3n2)c(OC(C)=O)c([N+](=O)[O-])c1	?	?	11.6µM	?	14.6µM
Cc1ccccc1NC(=O)NCCN1CC1	.	.	4.11µM	.	7.31µM
C1CNC2NCCNC2N1 (stereo not drawn)	.	.	.	.	.
COc1ccc(Oc2cc(NC(=O)c3nn(C)cc3[N+](=O)[O-])cc([N+](=O)[O-])c2)cc1	-96.2	5.17µM	.	18.4µM	.
Cn1cc(NC(=O)CCl)cn1	-101.5	?	?	?	?
NC1=Nc2ccccc2Oc2ccccc21	.	.	.	.	.
COC(=O)C1CN(C#N)N(c2ccc(Cl)cc2)C12c1ccccc1-c1ccccc12 (stereo not drawn)	-97.0	3.66µM	3.26µM	3.26µM	2.91µM
CCCNC(=O)c1c(N)n(Cc2ccc3c(c2)OCO3)c2nc3ccccc3nc12	.	.	.	.	.
Cc1ccsc1C(=O)C1CCCN(Cc2cc(C(C)C)n[nH]2)C1 (stereo not drawn)	.	.	.	.	?
Oc1ccc(Cl)cc1Sc1cc(Cl)ccc1O	-100.8	20.6µM	18.4µM	20.6µM	18.4µM
CN(Cc1cccc(-c2ccncc2)c1)C(=O)Oc1ccccc1Cc1ccccc1	.	13µM	?	18.4µM	16.4µM
CC1OC(=O)C(C(C)C)NC(=O)C(C(C)C)OC(=O)C(C(C)C)NC(=O)C(C)OC(=O)C(C(C)C)NC(=O)C(C(C)C)OC(=O)C(C(C)C)NC(=O)C(C)OC(=O)C(C(C)C)NC(=O)C(C(C)C)OC(=O)C(C(C)C)NC1=O (stereo not drawn)	/	/	0.18µM	/	0.22µM
COC(=O)C1=C(c2cccc(OC)c2OC)C[C@@H]2CC[C@H]1N2C(=O)NC(C)C	.	.	?	.	.
CCOC(=O)c1c(C)n(CC(O)CN2CCOCC2)c2cc(Br)c(OC)cc12 (stereo not drawn)	.	.	.	.	?
CCC(C(=O)N1CCC2(CC1)OCCO2)c1ccccc1 (stereo not drawn)	.	.	.	.	.
CCC(=Nc1ccc(OC)cc1OC)c1c(O)n(C2CCCCC2)c(=O)[nH]c1=O	.	.	?	.	?
CC[C@H](C)[C@@H]1NC(=O)CNC(=O)c2csc(n2)[C@H](C(C)(C)O)OC(=O)C(C)(C)[C@H](CCCC(C)(Cl)Cl)OC(=O)c2csc1n2	.	0.0731µM	0.0517µM	2.06µM	0.184µM
O=c1c2ccccc2sn1-c1ccc(Cl)cc1	-105.5	?	2.06µM	?	1.84µM
Clc1ccc2c(c1)C(OC1CN3CCC1CC3)c1ccccc1CS2 (stereo not drawn)	-104.3	?	16.4µM	.	14.6µM
C=C(C)[C@@H]1CC[C@]2(C(=O)O)CC[C@]3(C)[C@H](CC[C@@H]4[C@@]5(C)CC[C@H](O)C(C)(C)[C@@H]5CC[C@]43C)[C@@H]12	.	.	5.8µM	.	3.66µM
CC(C)(C)c1ccc(/C=C2\Oc3cc(OC(=O)N4CCOCC4)ccc3C2=O)cc1	-76.9	18.4µM	16.4µM	20.6µM	25.9µM
Cc1ccsc1C(=O)C1CCCN(Cc2cn(C)nc2C)C1 (stereo not drawn)	.	.	.	.	.
